# Screening results as filed in PubChem BioAssay.
# Compounds with a hit are over-represented: about 5.7% of the library has one in this group of screens.
# ssDAF12 agonist: S. stercoralis DAF-12 activation, primary screen; HEK293 ssDAF-12/GRIP1 lit1-tk-luc reporter, luminescence; % of 3 µM dafachronic acid response; activation, % at 6.8 µM; 1% of 370,000 active; AID 652126;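 active = activation above the mean over all tested compounds plus 3 SD, cut at about 0.9% in these data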;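 note: 0% = DMSO-only wells and 100% = 3 µM delta7-dafachronic acid wells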
# hgDAF12 agonist: hgDAF-12 agonism, primary luciferase screen; activation, % at 6.8 µM; 1.8% of 370,000 active; HEK293 GAL4-hgDAF12 UAS-luciferase reporter, agonist luminescence; normalized to butyrate control;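 active = activation above a cutoff set at the mean of all screened compounds plus 3 SD, cut at about 10% in these data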;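 note: 0% = DMSO wells and 100% = sodium butyrate wells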
# hcDAF12 agonist: activates DAF-12 receptor from parasite H. contortus. HEK293 hcDAF-12 lit1-tk-luc reporter, luminescence; 0% DMSO, 100% Δ7-dafachronic acid. activation, % at 6.8 µM. 1.4% of 370,000 active. AID 652067;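 active = activation above the mean of all tested compounds plus 3 SD, cut at about 5.5% in these data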;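 note: 100% = response to 3 µM Δ7-dafachronic acid high control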
# AHR activator: human AHR activation. P35869. AHR-responsive luciferase reporter cells, luminescence. activation, % at 5 µM. 2.5% of 320,000 active. AID 2796; in the data active = activation above about 47%;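 note: 0% = vehicle wells and 100% = reference agonist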
# DAX1 inh-1: inhibitors of human orphan nuclear receptor DAX1 (NR0B1); HEK293 Gal4-DAX1 luciferase reporter, luminescence; inhibition, % at 6.75 µM; 0.99% of 340,000 active; AID 504766;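 active = inhibition above the mean over all tested compounds plus 3 SD, cut at about 4.2% in these data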;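 note: 0% = DAX1-transfected cells with DMSO and 100% = empty-vector control cells with DMSO; inhibition shows as a rise in luminescence from relieved DAX1 repression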
# Target sequence (P51843 207-470 limits assumed): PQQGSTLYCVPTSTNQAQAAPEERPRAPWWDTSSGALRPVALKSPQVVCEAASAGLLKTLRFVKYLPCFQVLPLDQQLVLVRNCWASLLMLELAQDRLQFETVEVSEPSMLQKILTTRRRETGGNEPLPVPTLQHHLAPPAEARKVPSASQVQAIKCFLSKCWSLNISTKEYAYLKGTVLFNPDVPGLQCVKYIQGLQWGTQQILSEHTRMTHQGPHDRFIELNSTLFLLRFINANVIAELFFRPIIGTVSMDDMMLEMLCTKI
# DAX1 inh-2: DAX1 (NR0B1) inhibition, primary screen | 1.1% of 370,000 active | HEK293T StAR-luciferase reporter, SF-1/DAX-1 repression relief | inhibition, % at 6.8 µM;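 active = inhibition above the mean over all tested compounds plus 3 SD, cut at about 3.6% in these data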;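 note: 0% = DAX-1 cells with DMSO and 100% = cells lacking DAX-1 with DMSO; higher inhibition means more luminescence from relief of DAX-1 repression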
# * marks the source's active call; other numbers are inactive results; / = not tested or not shown.
SMILES,ssDAF12 agonist,hgDAF12 agonist,hcDAF12 agonist,AHR activator,DAX1 inh-1,DAX1 inh-2
S=C(c1ccc(-c2ccccc2Cl)o1)N1CCOCC1,/,/,/,6.4,1.3,/
c1ccc(COc2ccc(OCCN3CCCCC3)cc2)cc1,-0.8,-0.7,6.0*,-2.7,-0.7,0.1
O=C(NCc1ccco1)c1cccc2c1C(=O)N(C1CCCCC1)C2,-1.0,2.4,-0.4,0.6,0.4,-1.3
Cc1ccc(C)c(Nc2nc(N)c3ccccc3n2)c1,0.2,11.6*,4.3,10.5,4.5*,2.2
C[C@@H]1CN([C@@H](C)CO)C(=O)CCCn2nncc2CO[C@H]1CN(C)CC1CC1,-0.5,-0.5,-0.5,/,/,-0.1
Cc1nc(Nc2ccc(Cl)cc2)c(C#N)c(=O)[nH]1,-0.7,-2.0,-0.6,70.8*,0.9,-0.1
CC(OC(=O)CCC(=O)c1cccs1)C(=O)NC1CCCCC1C (configuration not stated),-0.9,-2.9,-0.7,0.6,0.0,-1.2
N#Cc1ccccc1CSc1nc2ccc(NC(=O)c3ccccc3C(=O)O)cc2s1,-0.8,8.8,4.9,49.5*,0.0,-0.5
Cn1c(=O)c2c(nc(CN3CCCCC3)n2CCCc2ccccc2)n(C)c1=O,-1.6,0.8,-1.7,0.5,0.0,-0.1
O=C(CSc1nnnn1CCCO)Nc1ccc2c(c1)OCO2,-1.3,-1.5,-0.6,54.8*,1.3,0.4
Cc1ccc(NC(=O)c2snc3ccc(Cl)cc23)cc1C,0.1,10.4,6.0*,20.6,1.8,2.2
CN=c1sc2ccccc2n1CC(O)c1ccccc1 (configuration not stated),-1.4,-4.3,1.0,63.1*,0.2,-0.3
O=C(COn1nnc2ccc(Cl)cc21)Nc1ccc(F)cc1,-2.1,0.4,-1.5,-0.2,0.6,-0.5
Cn1c(O)c(/C=C2\C=NN=C2c2ccccc2)sc1=S,-1.1,1.5,1.9,74.9*,0.6,0.4
COc1ccc(C(=O)NCc2ccncc2)cc1OC,-1.7,-3.9,-0.4,2.5,0.9,-0.1
COc1ccc(OC)c(C(=O)c2ccc(C(=O)Nc3ccc4ccccc4c3)cc2)c1,-1.5,2.2,0.0,-3.9,-0.6,-0.3
CCN1CCN(c2nnc(-c3ccccc3)c3ccccc23)CC1,-1.3,-0.8,1.4,2.3,-2.1,0.1
CC(=O)c1ccc(Nc2ccc(-c3ccccc3C)nn2)cc1,0.2,11.4*,1.2,5.0,1.6,2.3
COc1ccc(NC(=O)CSc2nnc(-c3ccc(F)cc3)o2)cn1,-0.1,9.1,0.8,1.9,2.1,4.0*
Cc1cccc(N(Cc2ccccc2)C(=O)c2ccc(C)c(S(=O)(=O)N3CCOCC3)c2)c1,-1.5,-4.6,-3.3,1.3,-0.3,-0.8
N#CCc1ccc(NC(=O)c2cc(S(=O)(=O)N3CCOCC3)ccc2Cl)cc1,-1.5,-3.2,0.7,7.8,-1.5,-3.0
Cc1cc(-c2ccccc2)nc2cc(C(=O)NCCCn3ccnc3)nn12,/,/,/,65.8*,-0.6,/
CN(Cc1cccnc1)Cc1cn[nH]c1-c1ccc(-c2ccccc2)cc1,-1.0,-1.8,-0.8,23.2,-0.1,0.7
COc1cc2cc(CN(Cc3cccs3)C(=S)Nc3ccc(C)cc3)c(=O)[nH]c2cc1OC,-1.0,5.2,-3.4,49.8*,-3.2,-0.7
Cn1cc([C@]2(O)C(=O)Nc3ccc(F)cc32)c2ccccc21,1.2*,2.1,1.9,/,/,-0.7
SMILES,ssDAF12 agonist,hgDAF12 agonist,hcDAF12 agonist,AHR activator,DAX1 inh-1,DAX1 inh-2
CCN(CC)C(=O)CC[C@@H]1CC[C@]2(CCCN(S(C)(=O)=O)C2)O1,-0.9,-1.0,1.4,/,/,0.2
O=C(CSc1ccc(C(F)(F)F)cc1[N+](=O)[O-])Nc1ccccc1,-1.0,0.7,0.1,48.0*,0.6,-0.8
CCS(=O)(=O)n1nc(-c2ccccc2)cc1N,-0.7,-1.2,-1.6,7.9,0.6,0.7
COc1cccc(-c2cc(C(=O)N3CCOCC3)no2)c1,-0.3,10.3,3.4,3.5,1.0,2.2
O=C(/C=C\Nc1ccc2c(c1)OCO2)c1ccc(Cl)s1,0.2,10.1,2.5,21.0,3.7,1.6
Clc1ccccc1OCc1nc(-c2ccncc2)no1,-0.3,5.3,3.6,0.9,0.6,1.8
COc1ccccc1CC(=O)Nc1cc(C)ccn1,1.3*,6.3,5.0,/,0.2,0.9
CC(C)c1ccc(OCC(=O)NC2=NCCS2)cc1,0.3,7.5,4.6,1.4,0.8,3.7*
Cc1ccc(S(=O)(=O)N2CC(O)CC2C(=O)OCc2nc3sc(C)c(C)c3c(=O)[nH]2)cc1 (configuration not stated),0.2,-1.8,-1.1,25.3,-0.2,0.7
CC(C)n1nnnc1SCC(=O)Nc1ccc2c(c1)OCO2,-0.7,4.5,-0.3,56.0*,2.1,0.5
CC(Cc1cccs1)NC(=O)Nc1ccc([N+](=O)[O-])cc1 (configuration not stated),0.6,13.1*,1.9,5.1,0.4,0.1
CC(C)N(C(=O)Cn1cc(S(=O)(=O)CC(=O)NCCc2ccccc2)c2ccccc21)C(C)C,-1.5,1.2,-0.8,/,3.8,-0.9
COc1cc(NC(=O)c2cc(C(C)C)on2)c(OC)cc1Cl,-0.1,2.3,4.3,74.3*,-0.1,0.1
CCOc1ccc2nc(SCC3CC3(Cl)Cl)[nH]c2c1 (configuration not stated),-1.3,11.6*,1.3,15.2,5.1*,0.2
CCN(Cc1cnn(C)c1)C(=O)c1ccc(OC2CCN(S(=O)(=O)N(C)C)CC2)cc1,-1.5,-4.4,-0.6,2.3,1.1,0.1
COCCn1c(SCC(=O)N2CCCCC2)nc2c([nH]c3ccccc32)c1=O,0.6,0.1,3.5,30.4,0.1,0.1
COC(=O)c1ccc2nc(C)c(C)nc2c1,-1.5,2.5,0.8,3.9,0.0,0.1
COc1ccc(CNC(=O)[C@H](C)NC(=O)C2CCN(C(=O)[C@@H](N)CCSC)CC2)cc1,-1.7,-1.2,-1.2,0.6,4.4*,-0.1
Cc1ccc2nc(SCc3nnc(-c4ccccc4Br)o3)[nH]c2c1,-0.9,0.7,-0.2,52.5*,-0.4,-0.3
CC1CCC(C(C)C)C(OCC(O)CN2CCN(Cc3ccccc3)CC2)C1 (configuration not stated),-1.2,2.2,-1.3,2.7,-0.6,-0.1
Cc1cc(NC(=O)CSCC(=O)OCc2nnc(-c3ccccc3)o2)no1,-1.1,-0.9,-0.4,-1.1,-0.3,0.9
Cc1ccc(N2C(=O)[C@@H]3[C@H](C2=O)[C@H]2C=C(C(=O)c4ccccc4)C=CN2[C@@H]3C(=O)c2ccc(Cl)cc2)cc1,-1.0,0.6,2.1,2.4,-1.0,-0.1
